Records with an inconclusive call do not appear. The source made the active and inactive calls.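 Rule for the calls, unless noted: active = viability at or under a set limit in both replicates, limit being median viability minus 3 SD (cut at about 48% in these data, passing the limit was not always enough); inconclusive = at or under the limit in just one replicate; inactive = at or above the limit in both replicates.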
Columns and labels:
[1] = reducers of endogenous Her2 protein level, primary screen, SKBR3 breast tumor cells, AlphaScreen, ATP viability (AID 461;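 active = Her2 level under about 52% in both replicate screens, with viability over 70% of control, limit read from the data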;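 for Her2 level: lower value means less Her2 protein in the cells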;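 for viability: percent of carrier control wells set as 100% viability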); settings: 18-24 h, measured here: SKBR3 viability, ATP luminescence, at 10 µM
[2] = target: Receptor tyrosine-protein kinase erbB-2 (Homo sapiens) (UniProt P04626); assay: as above; settings: 18-24 h, at 10 µM, stronger effect = lower value
Chain of Receptor tyrosine-protein kinase erbB-2 (Homo sapiens) (P04626 whole entry, looked up): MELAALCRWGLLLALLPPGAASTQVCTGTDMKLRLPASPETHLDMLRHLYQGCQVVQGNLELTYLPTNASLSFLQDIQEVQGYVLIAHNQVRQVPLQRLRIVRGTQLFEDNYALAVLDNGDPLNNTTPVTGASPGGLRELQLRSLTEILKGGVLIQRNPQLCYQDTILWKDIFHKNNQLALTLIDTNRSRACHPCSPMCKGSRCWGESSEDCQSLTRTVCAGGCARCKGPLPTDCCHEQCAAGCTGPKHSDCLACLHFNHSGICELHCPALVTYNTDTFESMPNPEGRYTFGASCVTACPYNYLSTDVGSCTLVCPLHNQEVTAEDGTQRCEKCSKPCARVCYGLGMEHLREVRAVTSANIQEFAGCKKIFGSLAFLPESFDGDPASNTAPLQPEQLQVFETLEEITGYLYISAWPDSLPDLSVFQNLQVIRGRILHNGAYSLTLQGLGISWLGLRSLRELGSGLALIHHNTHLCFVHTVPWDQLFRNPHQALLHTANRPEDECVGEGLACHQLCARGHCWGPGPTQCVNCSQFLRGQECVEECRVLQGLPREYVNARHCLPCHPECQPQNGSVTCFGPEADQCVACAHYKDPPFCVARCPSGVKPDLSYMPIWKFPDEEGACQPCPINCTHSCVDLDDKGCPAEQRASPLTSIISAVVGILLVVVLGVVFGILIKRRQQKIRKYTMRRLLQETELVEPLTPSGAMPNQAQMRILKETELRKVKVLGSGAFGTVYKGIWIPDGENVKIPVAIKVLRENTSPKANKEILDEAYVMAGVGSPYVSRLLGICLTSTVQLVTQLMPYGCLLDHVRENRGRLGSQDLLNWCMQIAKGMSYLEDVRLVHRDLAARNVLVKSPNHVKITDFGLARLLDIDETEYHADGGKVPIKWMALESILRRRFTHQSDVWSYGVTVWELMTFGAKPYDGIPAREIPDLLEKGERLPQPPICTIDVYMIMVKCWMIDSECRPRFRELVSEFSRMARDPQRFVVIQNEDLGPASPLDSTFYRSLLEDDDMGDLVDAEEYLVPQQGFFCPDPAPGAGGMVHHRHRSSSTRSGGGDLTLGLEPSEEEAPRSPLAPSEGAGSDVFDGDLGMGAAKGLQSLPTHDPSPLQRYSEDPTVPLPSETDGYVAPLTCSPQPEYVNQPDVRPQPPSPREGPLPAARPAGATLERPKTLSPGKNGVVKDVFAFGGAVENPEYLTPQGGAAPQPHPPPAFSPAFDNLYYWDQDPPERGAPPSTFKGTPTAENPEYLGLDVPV

[3] = SK-BR-3 cell growth inhibitors, pilot screen, 24 h, human (AID 572;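 active = viability at or below 10% of carrier control in both of two separate runs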;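 note: compound exposure lasted between 18 and 24 h rather than exactly 24 h; 100% = carrier-treated control wells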); settings: SK-BR-3 viability, CellTiter-Glo luminescence, at 10 µM, stronger effect = lower value
[4] = growth inhibitors of H69AR lung tumor, primary screen, human, duplicate replicates (AID 580); settings: H69AR lung tumor cells viability, ATP luminescence, 72 h; at 10 µM; stronger effect = lower value;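 note: 100% = mean luminescence of untreated wells and 0% = no signal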
[5] = reversal of MRP1-mediated doxorubicin resistance, pilot screen, H69AR cells, doxorubicin co-treatment (AID 601;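 active = viability loss from added drug above about 55%, and viability with drug at most 40%, in both replicates, limit read from the data, passing the limit was not always enough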); settings: CellTiter-Glo, 72 h, at 10 µM; for differential viability (reversal): stronger effect = higher value
[6] = 384-well plate pilot, post-Golgi transport modulator project, inhibition of yeast transport mutant growth (AID 636; in the data active = inhibition above about 31%); settings: absorbance 615 nm, about 18 h, stronger effect = higher value
[7] = growth suppression of yeast trafficking mutant, preliminary HTS, modulators of trafficking downstream of Golgi apparatus project, 1536-format plate, OD 615 nm (AID 637; in the data active = inhibition above about 30%); settings: yeast transport mutant growth, absorbance 615 nm, 18 h; stronger effect = higher value
[8] = HUVEC growth inhibition – cell-based, human, primary screen (AID 575;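 active = viability at or below 30% in both replicate assays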;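 note: 100% = median of untreated cell wells with 0.1% DMSO on each plate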); settings: HUVEC proliferation, CellTiter-Glo luminescence, 72 h; at 10 µM; stronger effect = lower value
[9] = Restrictive medium S. cerevisiae growth inhibition, OD615, pilot screen of yeast lifespan reduction project, restrictive growth control (AID 706;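 active = growth inhibition above a set limit, 3 SD over mean compound inhibition, in both replicates, cut at about 43% in these data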;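 note: modified DeaD lifespan yeast strain shifted to restrictive glucose medium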); settings: OD615, 48 h, at 10 µM, stronger effect = higher value
[10] = viability gain of MRP-1-high H69AR cells under doxorubicin, pilot screen, MRP-1 activator project, CellTiter-Glo, duplicate (AID 807;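 active = viability increase at or above a cutoff of the median across tested compounds plus 3 SD, cut at about 8.5% in these data, passing the limit was not always enough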;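 note: compound pretreatment 18-22 h then 72 h combined with doxorubicin; 0% = doxorubicin alone and 100% = vehicle without doxorubicin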); settings: H69AR viability with doxorubicin, CellTiter-Glo luminescence; at 10 µM; stronger effect = higher value
[11] = growth suppression of beta-catenin knockout HCT116, pilot screen, human colon tumor cells (AID 823;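 active = cell viability at or below a set limit in both duplicate runs, the limit being the all-compound median minus 4 SD, cut at about 23% in these data, passing the limit was not always enough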;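 note: 0% = wells killed by 20 µM Hyamine and 100% = untreated DMSO cell wells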); settings: CellTiter-Glo, 60 h, at 10 µM, stronger effect = lower value
[12] = growth suppression of PTEN-deleted HCT116, pilot screen, cell-based, HCT116 clonal line, CellTiter-Glo (AID 824;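 active = viability at or below 27.92% in each of two runs, the all-compound median minus 4 SD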;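 note: 0% = 20 µM Hyamine control and 100% = vehicle cell control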); settings: 60 h, at 10 µM, stronger effect = lower value
[13] = inhibitors of the yeast RAM network, pilot screen, dse1pr::URA3 reporter, 5-FOA selection (AID 869;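 active = inhibition over a set limit, the all-compound mean plus 3 SD, in both replicate runs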;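 note: 0% = DMSO wells with no growth and 100% = 10 µM 1-NA-PP1 with full growth; RAM network block rescues cells from 5-FOA so hits raise OD615 growth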); settings: S. cerevisiae dse1pr::URA3 5-FOA growth, OD615, 2 d; at 10 µM; stronger effect = higher value; strain carries analog-sensitive mutant Cbk1 kinase
[14] = H69AR cells + 2 uM doxorubicin, measured here: viability with 2 uM doxorubicin, stronger effect = lower value
[15] = H69AR cells, compound alone cytotoxicity

Row | Structure (SMILES) | viability [1] [%] | Her2 level [2] | viability [3] | viability [4] | differential viability (reversal) ([5]; H69AR cells + 2 uM doxorubicin) | viability [5, 14] [%] | viability [5, 15] [%] | inhibition [6] | inhibition [7] | viability [8] | growth inhibition [9] | viability increase [10] | viability [11] | viability [12] | inhibition [13]
1 | O=C(CC(=O)c1cc(Cl)ccc1O)c1ccccc1 | 131 | 89% (inactive) | 131% (inactive) | 11.4% (active) | -9.6% (inactive) | 21 | 11.4 | 94.7% (active) | 61.3% (active) | – | – | – | – | – | –
2 | Cc1ccc(C(=O)/C=C/Nc2cccc(O)c2)cc1 | 111 | 76% (inactive) | 111% (inactive) | 85.1% (inactive) | 3.02% (inactive) | 82.1 | 85.1 | -7.03% (inactive) | -1.83% (inactive) | – | – | – | – | – | –
3 | O=C(Nc1ccc(S(=O)(=O)N2CCCCCC2)cc1)c1ccco1 | 94.5 | 89.5% (inactive) | 94.5% (inactive) | 97.1% (inactive) | 2.81% (inactive) | 94.3 | 97.1 | -1.17% (inactive) | 6.07% (inactive) | – | – | – | – | – | –
4 | COc1cccc(-c2cc3nc4c(c(N5CCC6(CC5)OCCO6)n3n2)CCCC4)c1 | 124 | 67.5% (inactive) | 124% (inactive) | 58.5% (inactive) | -3.45% (inactive) | 61.9 | 58.5 | 35.3% (active) | 21.6% (inactive) | – | – | – | – | – | –
5 | CS(=O)(=O)c1ncc(Cl)c(C(=O)Nc2ccc(N3CCOCC3)cc2)n1 | 201 | 8% (active) | 201% (inactive) | 0.715% (active) | 0.355% (inactive) | 0.36 | 0.715 | -4.21% (inactive) | 3.65% (inactive) | – | – | – | – | – | –
6 | CCOC(=O)c1c(C)oc2c1c(C=NCc1ccccn1)c(O)c1ccccc12 | 154 | 22% (active) | 154% (inactive) | 16.5% (active) | 6.13% (inactive) | 10.3 | 16.5 | -8.38% (inactive) | 3.67% (inactive) | – | – | – | – | – | –
7 | CCOC(=O)c1cnc(-n2nc(C)cc2C)nc1NC(C)c1ccccc1 (stereo not given) | 153 | 65% (inactive) | 153% (inactive) | 10.1% (active) | -1.17% (inactive) | 11.3 | 10.1 | -3.16% (inactive) | 14.3% (inactive) | – | – | – | – | – | –
8 | Clc1ccc(Cl)c(-c2nn3c(COc4ccccc4)nnc3s2)c1 | 96 | 69% (inactive) | 96% (inactive) | 72.9% (inactive) | 1.02% (inactive) | 71.9 | 72.9 | -5.07% (inactive) | 5.32% (inactive) | – | – | – | – | – | –
9 | Nc1nc(N2CCN(C/C=C/c3ccccc3)CC2)nc2ccccc12 | 80.5 | 98.5% (inactive) | 80.5% (inactive) | 92% (inactive) | 5.93% (inactive) | 86.1 | 92 | -5.07% (inactive) | -2.13% (inactive) | – | – | – | – | – | –
10 | CCOC(=O)c1cc(-c2ccc3c(c2)OCO3)nc2onc(C)c12 | 110 | 89.5% (inactive) | 110% (inactive) | 67.2% (inactive) | -3.71% (inactive) | 70.9 | 67.2 | -4.93% (inactive) | 2.9% (inactive) | – | – | – | – | – | –
11 | O=c1c2ccccc2nc(SCc2nnc(-c3ccccc3Br)o2)n1-c1ccccc1 | 77 | 95.5% (inactive) | 77% (inactive) | 84.2% (inactive) | -3.29% (inactive) | 87.5 | 84.2 | -0.27% (inactive) | 3.77% (inactive) | – | – | – | – | – | –
12 | CCOC(=O)c1ccc(N=Cc2nc(-c3ccccc3)oc2OC(C)=O)cc1 | 106 | 75.5% (inactive) | 106% (inactive) | 17.9% (active) | -5.29% (inactive) | 23.2 | 17.9 | -4.47% (inactive) | -2.38% (inactive) | – | – | – | – | – | –
13 | COc1ccccc1NC(=O)Cn1nnc(-c2ccccc2NC(=O)c2ccco2)n1 | 91.5 | 72.5% (inactive) | 91.5% (inactive) | 6.73% (active) | -4.18% (inactive) | 10.9 | 6.73 | -5.41% (inactive) | 0.66% (inactive) | – | – | – | – | – | –
14 | Cc1cccc(NC(=O)c2cc(NC(=O)c3ccco3)ccc2N2CCCCC2)c1 | 85 | 80.5% (inactive) | 85% (inactive) | 65.9% (inactive) | 17.8% (inactive) | 48 | 65.9 | -4.4% (inactive) | 2.46% (inactive) | – | – | – | – | – | –
15 | COC(=O)c1ccc2c(=O)n(Cc3ccco3)c(SCC(=O)Nc3ccc(C)c(Cl)c3)nc2c1 | 77.5 | 59.5% (inactive) | 77.5% (inactive) | 8.06% (active) | -2.23% (inactive) | 10.3 | 8.06 | -1.71% (inactive) | -2.7% (inactive) | – | – | – | – | – | –
16 | CNCCCC1c2ccccc2C=Cc2ccccc21 | – | – | 82% (inactive) | 92% (inactive) | 15.2% (inactive) | 76.7 | 92 | – | – | 69.5% (inactive) | – | – | – | – | –
17 | N#Cc1ccccc1Cn1c(=O)n(Cc2ccc(C(=O)NCc3ccco3)cc2)c(=O)c2sccc21 | 75.5 | 80% (inactive) | 75.5% (inactive) | 77.8% (inactive) | 9.52% (inactive) | 68.3 | 77.8 | -1.28% (inactive) | -1.67% (inactive) | – | -22.5% (inactive) | -4.44% (inactive) | 91.3% (inactive) | 79.5% (inactive) | 2.11% (inactive)
